Source: PubChem BioAssay
RBX1-CUL1 inh: blocks human RBX1-Cullin-1 di-ubiquitin formation; P62877+Q13616; in vitro K48 di-Ub FRET, acceptor:donor ratio, 45 min; actives 0.6% (n = 140,000); inhibition, % at 10 µM; in the data active = inhibition above about 25%
Target sequence (P62877 whole entry, looked up): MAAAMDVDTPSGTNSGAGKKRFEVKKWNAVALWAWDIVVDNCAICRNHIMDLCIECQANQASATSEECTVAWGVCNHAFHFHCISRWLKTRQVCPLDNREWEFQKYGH
Target sequence (Q13616 whole entry, looked up): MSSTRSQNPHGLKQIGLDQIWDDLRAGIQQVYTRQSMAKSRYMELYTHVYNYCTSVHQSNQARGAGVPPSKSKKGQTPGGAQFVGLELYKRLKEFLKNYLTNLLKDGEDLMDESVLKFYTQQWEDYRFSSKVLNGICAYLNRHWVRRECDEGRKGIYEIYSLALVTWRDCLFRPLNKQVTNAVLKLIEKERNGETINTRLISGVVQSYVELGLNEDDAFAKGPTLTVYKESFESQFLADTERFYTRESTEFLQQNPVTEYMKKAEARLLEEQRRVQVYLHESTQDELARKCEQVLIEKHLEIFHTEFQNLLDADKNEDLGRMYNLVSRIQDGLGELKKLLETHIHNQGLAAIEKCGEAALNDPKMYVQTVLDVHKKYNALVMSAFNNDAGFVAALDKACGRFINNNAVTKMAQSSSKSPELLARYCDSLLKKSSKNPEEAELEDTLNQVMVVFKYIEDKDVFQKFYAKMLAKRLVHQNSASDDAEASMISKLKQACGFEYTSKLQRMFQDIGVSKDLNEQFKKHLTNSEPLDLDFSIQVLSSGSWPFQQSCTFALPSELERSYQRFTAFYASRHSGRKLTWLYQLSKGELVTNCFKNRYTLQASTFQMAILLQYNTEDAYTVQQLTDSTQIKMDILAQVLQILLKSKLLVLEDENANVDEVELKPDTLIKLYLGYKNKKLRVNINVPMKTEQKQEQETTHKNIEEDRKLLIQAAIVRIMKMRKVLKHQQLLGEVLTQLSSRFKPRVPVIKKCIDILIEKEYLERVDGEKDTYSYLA
Starred values were filed as active, the others as inactive. The entries come from a sample that favours hits as a whole.

SMILES	RBX1-CUL1 inh
CNC(=O)Oc1c(Br)cc2sc(=O)oc2c1Br	34*
O=C1CCCCC(Cl)(Cl)N1	7
CCn1nc(C)c(/C=C2/CC3C4CC=C5CC(O)CCC5(C)C4CCC3(C)C2=O)c1C (stereo not drawn)	9
CN(C(=O)Cc1cccnc1)C1CCCN(CCCc2ccccc2)C1 (stereo not drawn)	1
CCOc1ccc(N2C(=O)/C(=C/c3cc(C)n(-c4ccc(S(N)(=O)=O)cc4)c3C)C(=O)NC2=S)cc1	28*
COc1ccccc1Cn1cc(C(=O)NCCC(C)C)c(=O)c(C(=O)N(C)CCc2ccccn2)c1	-1
O=C1C2CC3CC1CN(C3)C2	2
COC(=O)c1ccc(-n2c(C)cc(/C=C3\C(=O)NC(=S)N(c4cccc(Cl)c4Cl)C3=O)c2C)c(C)c1	31*
COc1cc(C=C2C(=O)NC(=S)NC2=O)ccc1OCc1ccc(F)cc1	-5
COC(=O)CN1C(=O)C2(C(C(=O)OC(C)(C)C)=C(C)OC(=N)C2C#N)c2ccccc21 (stereo not drawn)	-2
Cc1cc(C=C2C(=O)NC(=S)NC2=O)c(C)n1-c1ccc2c(c1)OCO2	52*
N#CC(C#N)=Cc1csc2ccccc12	-15
O=C1C(=O)c2cccc3cccc1c23	1
O=C1C(=O)c2ccccc2-c2ccccc21	98*
O=C1NC(=S)NC(=O)C1=Cc1ccccc1OCc1ccc(C(=O)O)cc1	-10
Clc1ccc2c(c1)c1c3n2CNCC3CCC1 (stereo not drawn)	-8
O=C1NC(=S)N(c2ccccc2)C(=O)/C1=C\c1ccc(OCc2ccccc2)c(C(=O)O)c1	10
O=C1NC(=S)NC(=O)C1=Cc1c(Cl)cccc1Cl	3
C=CCN1C(=O)/C(=C/c2cc(C)n(-c3cccnc3)c2C)C(=O)NC1=S	4
CCCCN(C(=O)c1ccc(Cl)cc1)C1=CC2CCC(C1)N2C (stereo not drawn)	9
CCOc1n[n+]([O-])c([N+](=O)[O-])cc1[N+](=O)[O-]	-1
CN(C)[C@@H]1c2ccccc2C2(CCNCC2)[C@H]1O	0
CCCCCCn1cc(C(=O)NCc2ccco2)c(=O)c2cc(F)c(N3CCN(C(=O)OCC)CC3)cc21	0
O=C(COc1ccccc1Cl)N1CCN(C2CCCCC2)CC1	5
O=C1NC(=S)NC(=O)C1=Cc1cn(Cc2ccc(Cl)cc2Cl)c2ccccc12	1
SMILES	RBX1-CUL1 inh
CN1C(=O)N(C)C(=O)C(Cl)(Cl)C1=O	33*
C=CCN1C(=O)/C(=C/c2ccc(Br)s2)C(=O)NC1=S	1
O=C1NC(=S)NC(=O)C1=Cc1ccc(O)c(O)c1	10
Nc1c([N+](=O)[O-])cccc1[N+](=O)[O-]	-3
COC(=O)OCC12CCC(O1)C1(C)C(=O)OCC21 (stereo not drawn)	56*
CC(=O)N1N=C2C3CCN(CC3)C2C1c1ccc([N+](=O)[O-])cc1 (stereo not drawn)	3
N#CC1C(=N)Oc2c(c(=O)oc3ccccc23)C1c1ccc(OC(F)(F)F)cc1 (stereo not drawn)	-7
COC(=O)CNC(=O)c1cn(Cc2ccc(F)cc2Cl)nn1	1
O=C1NC(=O)N(Cc2ccc(F)cc2)C(=O)/C1=C\c1ccoc1	76*
COc1ccc(N2C(=O)/C(=C/c3cccn3-c3cccc(C(=O)O)c3)C(=O)NC2=S)c(OC)c1	63*
CC(C)c1cccc(OCC#CCN2CCOCC2)c1	1
CC(C)(C)N1C(=O)NC(=O)/C(=C/c2c(Cl)cccc2Cl)C1=O	26*
COc1ccc(-n2cccc2C=C2C(=O)NC(=O)NC2=O)cc1	14
CN(C)C(=O)Oc1c(/C=C/C2=CCCCCC2)sc2ccccc12	0
Cc1ccc(N2C(=O)NC(=O)/C(=C/N3CCN(C)CC3)C2=O)cc1C	-12
NC1CC2C=CC1c1c(F)c(F)c(F)c(F)c12 (stereo not drawn)	-2
CCOc1ccc(C2=C(C=C3C(=O)NC(=O)NC3=O)C(c3ccccc3C)c3ccccc3O2)cc1 (stereo not drawn)	6
N#CC1C(=N)Oc2c(c(=O)sc3ccccc23)C1c1cccnc1 (stereo not drawn)	1
C=CC1CN2CCC1C(C(OC(=O)c1ccccc1OC(C)=O)c1ccnc3ccc(OC)cc13)C2 (stereo not drawn)	1
O=C(CN1CCCC1=O)N1CCNCC1	2
CC1N=C(c2ccccc2)C2(c3ccccc3)C(C)N12 (stereo not drawn)	7
Cc1cc(/C=C2\C(=O)NC(=S)N(c3cccc(Cl)c3)C2=O)c(C)n1-c1cc(C(=O)O)cc(C(=O)O)c1	55*
O=C(c1cn(CCN2CCCCC2)nn1)N1C[C@@H]2C[C@@H](C1)c1cccc(=O)n1C2	-11
CCCn1cc(CN2CCCC(C(=O)c3ccc(Cl)cc3)C2)c(C)n1 (stereo not drawn)	6
CC(=O)c1cn(C2=NCCN2)c2ccccc12	0
O[C@H]1[C@H](N2CC=C(c3ccccc3)CC2)c2ccccc2C12CCNCC2	3
COc1ccccc1/C=C/C=C1C(=O)NC(=O)NC1=O	2
CN=C(C)c1c(C)n(C)c2ccccc12	5
Cc1nc2c(Cl)cc(Cl)cc2c(=O)n1-c1ncccn1	5
CN(C)C(=O)Oc1ccc(OCc2n(C)cc[n+]2C)cc1	-11
